# In ChEMBL document CHEMBL2218924, “A broad activity screen in support of a chemogenomic map for kinase signalling research and drug discovery” (Biochem J, 2013):
# Key:
# [1] = biological target: T1, Ephrin type-A receptor 3 (Homo sapiens) (UniProt P29320); conditions: at 10 µM
# T1 sequence (whole entry): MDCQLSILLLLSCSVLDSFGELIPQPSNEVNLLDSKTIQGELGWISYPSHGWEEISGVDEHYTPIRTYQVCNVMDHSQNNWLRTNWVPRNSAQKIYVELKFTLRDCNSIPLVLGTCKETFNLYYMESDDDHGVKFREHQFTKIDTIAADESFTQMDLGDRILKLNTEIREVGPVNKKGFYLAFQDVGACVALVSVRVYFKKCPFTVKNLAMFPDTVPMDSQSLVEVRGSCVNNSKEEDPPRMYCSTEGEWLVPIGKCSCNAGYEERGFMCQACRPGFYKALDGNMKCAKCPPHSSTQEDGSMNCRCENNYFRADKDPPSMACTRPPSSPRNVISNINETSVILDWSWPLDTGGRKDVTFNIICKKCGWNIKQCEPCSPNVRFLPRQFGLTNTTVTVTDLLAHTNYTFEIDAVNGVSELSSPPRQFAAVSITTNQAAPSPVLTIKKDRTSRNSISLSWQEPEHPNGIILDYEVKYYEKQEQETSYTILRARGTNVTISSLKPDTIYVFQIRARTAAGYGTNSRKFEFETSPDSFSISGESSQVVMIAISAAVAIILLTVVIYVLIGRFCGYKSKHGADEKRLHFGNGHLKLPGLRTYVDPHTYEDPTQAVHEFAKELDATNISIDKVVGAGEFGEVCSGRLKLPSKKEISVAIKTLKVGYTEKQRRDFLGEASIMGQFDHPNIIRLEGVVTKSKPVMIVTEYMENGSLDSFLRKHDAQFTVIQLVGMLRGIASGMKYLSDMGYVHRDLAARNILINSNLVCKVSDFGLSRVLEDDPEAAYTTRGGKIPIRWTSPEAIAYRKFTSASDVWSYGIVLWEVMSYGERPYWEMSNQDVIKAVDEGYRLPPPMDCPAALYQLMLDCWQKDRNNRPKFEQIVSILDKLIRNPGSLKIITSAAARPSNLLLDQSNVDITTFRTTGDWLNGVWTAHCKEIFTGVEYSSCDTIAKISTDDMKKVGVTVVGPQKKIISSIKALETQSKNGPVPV
# [2] = biological target: Ephrin type-A receptor 4 (Homo sapiens) (UniProt P54764); conditions: at 1 µM
# Ephrin type-A receptor 4 (Homo sapiens), sequence (P54764 whole entry): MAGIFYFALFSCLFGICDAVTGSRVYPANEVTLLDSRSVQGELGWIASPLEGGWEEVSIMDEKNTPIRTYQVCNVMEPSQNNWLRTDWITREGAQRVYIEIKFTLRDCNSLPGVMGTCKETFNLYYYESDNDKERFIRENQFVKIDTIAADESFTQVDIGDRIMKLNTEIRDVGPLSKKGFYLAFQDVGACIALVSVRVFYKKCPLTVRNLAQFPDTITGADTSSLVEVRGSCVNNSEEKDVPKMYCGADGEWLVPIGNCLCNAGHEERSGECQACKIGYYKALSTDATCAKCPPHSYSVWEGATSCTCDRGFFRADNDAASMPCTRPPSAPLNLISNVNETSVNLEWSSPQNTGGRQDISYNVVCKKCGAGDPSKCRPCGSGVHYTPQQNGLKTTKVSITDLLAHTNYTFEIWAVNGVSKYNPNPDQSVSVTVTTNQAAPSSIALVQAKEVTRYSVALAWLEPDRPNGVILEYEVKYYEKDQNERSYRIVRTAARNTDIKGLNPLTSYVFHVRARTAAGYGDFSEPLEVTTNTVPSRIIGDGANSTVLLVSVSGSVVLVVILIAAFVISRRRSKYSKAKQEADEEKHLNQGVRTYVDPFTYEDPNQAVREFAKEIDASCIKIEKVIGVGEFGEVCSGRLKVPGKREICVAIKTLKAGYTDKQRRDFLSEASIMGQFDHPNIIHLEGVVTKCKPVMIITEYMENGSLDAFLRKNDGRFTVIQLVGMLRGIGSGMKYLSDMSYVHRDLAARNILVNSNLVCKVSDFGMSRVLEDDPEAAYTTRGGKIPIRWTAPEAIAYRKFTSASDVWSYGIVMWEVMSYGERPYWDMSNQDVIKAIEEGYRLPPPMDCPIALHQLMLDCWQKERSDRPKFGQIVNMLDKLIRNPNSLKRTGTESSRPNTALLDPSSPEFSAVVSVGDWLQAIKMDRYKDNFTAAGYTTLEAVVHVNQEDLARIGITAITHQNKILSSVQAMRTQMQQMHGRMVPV
# [3] = biological target: Ephrin type-A receptor 4 (Homo sapiens) (UniProt P54764); conditions: at 10 µM
# [4] = biological target: Ephrin type-A receptor 5 (Homo sapiens) (UniProt P54756); conditions: at 1 µM
# Ephrin type-A receptor 5 (Homo sapiens), sequence (P54756 whole entry): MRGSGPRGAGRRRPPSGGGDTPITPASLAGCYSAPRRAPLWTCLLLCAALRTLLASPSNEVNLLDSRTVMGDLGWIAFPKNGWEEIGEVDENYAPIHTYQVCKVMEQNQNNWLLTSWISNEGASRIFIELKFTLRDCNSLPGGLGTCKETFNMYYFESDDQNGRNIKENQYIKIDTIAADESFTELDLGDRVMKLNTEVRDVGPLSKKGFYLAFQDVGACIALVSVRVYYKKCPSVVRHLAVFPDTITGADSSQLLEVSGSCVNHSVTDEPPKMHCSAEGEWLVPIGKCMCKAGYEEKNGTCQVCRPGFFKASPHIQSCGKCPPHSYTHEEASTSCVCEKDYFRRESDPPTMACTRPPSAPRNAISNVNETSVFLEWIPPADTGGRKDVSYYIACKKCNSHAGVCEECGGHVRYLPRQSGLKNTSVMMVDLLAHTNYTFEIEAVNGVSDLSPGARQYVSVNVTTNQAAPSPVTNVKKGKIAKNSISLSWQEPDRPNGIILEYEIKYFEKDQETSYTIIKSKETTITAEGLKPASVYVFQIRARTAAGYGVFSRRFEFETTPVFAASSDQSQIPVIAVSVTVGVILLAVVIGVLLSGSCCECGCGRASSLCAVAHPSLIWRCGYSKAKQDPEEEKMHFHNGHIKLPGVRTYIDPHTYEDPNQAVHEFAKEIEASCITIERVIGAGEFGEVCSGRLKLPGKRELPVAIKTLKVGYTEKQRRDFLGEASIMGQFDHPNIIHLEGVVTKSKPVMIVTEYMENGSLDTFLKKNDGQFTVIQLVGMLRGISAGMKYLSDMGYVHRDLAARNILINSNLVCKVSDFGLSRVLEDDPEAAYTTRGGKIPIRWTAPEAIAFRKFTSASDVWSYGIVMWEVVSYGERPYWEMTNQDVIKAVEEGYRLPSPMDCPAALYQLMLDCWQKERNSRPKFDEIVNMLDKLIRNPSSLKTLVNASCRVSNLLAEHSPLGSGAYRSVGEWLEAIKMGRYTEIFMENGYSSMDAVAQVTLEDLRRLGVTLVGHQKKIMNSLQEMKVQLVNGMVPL
# [5] = biological target: Ephrin type-A receptor 5 (Homo sapiens) (UniProt P54756); conditions: at 10 µM
# [6] = biological target: Ephrin type-A receptor 7 (Homo sapiens) (UniProt Q15375); conditions: at 1 µM
# Ephrin type-A receptor 7 (Homo sapiens), sequence (Q15375 28-998 limits assumed): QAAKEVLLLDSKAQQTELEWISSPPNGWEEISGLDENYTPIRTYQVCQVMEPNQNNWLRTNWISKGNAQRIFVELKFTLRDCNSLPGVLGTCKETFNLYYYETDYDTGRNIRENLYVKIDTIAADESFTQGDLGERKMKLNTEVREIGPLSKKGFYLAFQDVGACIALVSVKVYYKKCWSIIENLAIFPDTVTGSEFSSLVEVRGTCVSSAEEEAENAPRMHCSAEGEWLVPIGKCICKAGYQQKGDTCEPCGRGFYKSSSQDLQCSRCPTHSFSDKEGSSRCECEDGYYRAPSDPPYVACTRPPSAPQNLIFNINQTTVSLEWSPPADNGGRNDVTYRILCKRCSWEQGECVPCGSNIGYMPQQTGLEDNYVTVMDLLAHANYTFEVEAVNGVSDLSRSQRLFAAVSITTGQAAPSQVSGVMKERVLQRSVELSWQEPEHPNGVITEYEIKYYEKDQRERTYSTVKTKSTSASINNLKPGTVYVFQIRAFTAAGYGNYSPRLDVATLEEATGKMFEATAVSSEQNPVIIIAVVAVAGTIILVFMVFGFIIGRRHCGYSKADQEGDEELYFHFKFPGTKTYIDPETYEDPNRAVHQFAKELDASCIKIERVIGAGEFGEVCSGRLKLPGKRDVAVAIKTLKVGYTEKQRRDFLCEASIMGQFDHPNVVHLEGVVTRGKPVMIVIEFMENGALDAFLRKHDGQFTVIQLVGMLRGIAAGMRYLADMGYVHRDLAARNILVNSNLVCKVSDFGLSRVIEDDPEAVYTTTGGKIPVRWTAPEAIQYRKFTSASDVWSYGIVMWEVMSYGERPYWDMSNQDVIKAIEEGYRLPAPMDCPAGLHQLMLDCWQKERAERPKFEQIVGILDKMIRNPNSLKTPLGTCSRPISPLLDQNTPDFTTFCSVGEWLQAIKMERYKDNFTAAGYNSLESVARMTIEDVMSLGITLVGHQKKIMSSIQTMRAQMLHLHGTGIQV
# [7] = biological target: Ephrin type-A receptor 7 (Homo sapiens) (UniProt Q15375); conditions: at 10 µM
# [8] = biological target: T2, Ephrin type-A receptor 8 (Homo sapiens) (UniProt P29322); conditions: at 1 µM
# T2 sequence (whole entry): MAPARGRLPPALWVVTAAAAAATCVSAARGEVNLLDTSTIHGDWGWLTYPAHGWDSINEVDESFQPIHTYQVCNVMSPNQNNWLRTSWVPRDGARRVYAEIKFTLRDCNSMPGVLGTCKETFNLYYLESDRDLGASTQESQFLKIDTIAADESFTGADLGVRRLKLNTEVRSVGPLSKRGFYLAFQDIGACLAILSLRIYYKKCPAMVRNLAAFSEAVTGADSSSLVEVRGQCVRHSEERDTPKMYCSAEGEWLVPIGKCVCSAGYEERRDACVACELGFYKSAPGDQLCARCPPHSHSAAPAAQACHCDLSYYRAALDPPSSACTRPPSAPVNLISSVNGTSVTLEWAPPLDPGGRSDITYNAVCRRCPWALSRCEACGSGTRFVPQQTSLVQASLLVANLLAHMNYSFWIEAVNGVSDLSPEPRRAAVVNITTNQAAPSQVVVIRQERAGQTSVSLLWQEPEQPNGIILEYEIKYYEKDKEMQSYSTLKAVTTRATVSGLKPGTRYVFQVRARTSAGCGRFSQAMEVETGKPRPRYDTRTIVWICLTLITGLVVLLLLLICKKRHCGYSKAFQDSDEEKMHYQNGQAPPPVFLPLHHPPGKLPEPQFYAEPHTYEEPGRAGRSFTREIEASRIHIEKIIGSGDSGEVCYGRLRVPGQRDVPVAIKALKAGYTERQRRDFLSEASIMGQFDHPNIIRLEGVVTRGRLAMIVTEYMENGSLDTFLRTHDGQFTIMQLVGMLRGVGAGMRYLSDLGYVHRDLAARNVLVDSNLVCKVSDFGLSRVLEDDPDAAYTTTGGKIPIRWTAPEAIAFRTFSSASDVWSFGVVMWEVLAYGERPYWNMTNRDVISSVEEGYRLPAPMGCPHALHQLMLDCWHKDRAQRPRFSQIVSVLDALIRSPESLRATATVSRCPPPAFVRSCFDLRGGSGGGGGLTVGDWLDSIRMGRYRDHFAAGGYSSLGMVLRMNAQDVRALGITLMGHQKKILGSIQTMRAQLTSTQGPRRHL
# [9] = biological target: T2, Ephrin type-A receptor 8 (Homo sapiens); conditions: at 10 µM
# [10] = biological target: T3, Ephrin type-B receptor 1 (Homo sapiens) (UniProt P54762); conditions: at 1 µM
# T3 sequence (whole entry): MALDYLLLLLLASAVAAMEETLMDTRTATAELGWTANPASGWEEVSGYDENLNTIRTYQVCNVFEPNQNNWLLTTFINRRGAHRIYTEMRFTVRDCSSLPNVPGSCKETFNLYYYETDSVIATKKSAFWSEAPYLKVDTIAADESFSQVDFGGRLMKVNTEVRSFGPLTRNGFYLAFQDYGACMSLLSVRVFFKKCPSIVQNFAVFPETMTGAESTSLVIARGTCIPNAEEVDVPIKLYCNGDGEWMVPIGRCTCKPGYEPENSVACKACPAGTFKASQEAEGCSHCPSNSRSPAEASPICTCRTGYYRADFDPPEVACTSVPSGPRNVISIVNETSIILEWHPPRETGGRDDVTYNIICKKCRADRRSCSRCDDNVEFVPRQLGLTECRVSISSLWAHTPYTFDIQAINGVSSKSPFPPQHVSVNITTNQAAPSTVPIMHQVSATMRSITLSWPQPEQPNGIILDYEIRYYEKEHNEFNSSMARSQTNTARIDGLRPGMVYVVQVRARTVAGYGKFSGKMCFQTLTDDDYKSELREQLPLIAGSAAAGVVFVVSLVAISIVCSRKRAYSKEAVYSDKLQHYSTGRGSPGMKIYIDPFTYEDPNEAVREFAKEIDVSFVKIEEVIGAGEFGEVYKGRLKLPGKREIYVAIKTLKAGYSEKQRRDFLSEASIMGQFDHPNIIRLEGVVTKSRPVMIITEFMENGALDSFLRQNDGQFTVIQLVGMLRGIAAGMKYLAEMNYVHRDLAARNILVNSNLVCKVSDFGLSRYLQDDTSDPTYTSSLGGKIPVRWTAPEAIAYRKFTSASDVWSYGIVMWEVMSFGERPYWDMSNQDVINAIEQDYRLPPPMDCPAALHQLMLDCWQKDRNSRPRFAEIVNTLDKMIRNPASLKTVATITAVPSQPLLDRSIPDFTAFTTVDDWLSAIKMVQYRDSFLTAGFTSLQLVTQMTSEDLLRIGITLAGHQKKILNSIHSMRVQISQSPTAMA
# [11] = biological target: T3, Ephrin type-B receptor 1 (Homo sapiens); conditions: at 10 µM
# [12] = biological target: T4, Ephrin type-B receptor 3 (Homo sapiens) (UniProt P54753); conditions: at 10 µM
# T4 sequence (whole entry): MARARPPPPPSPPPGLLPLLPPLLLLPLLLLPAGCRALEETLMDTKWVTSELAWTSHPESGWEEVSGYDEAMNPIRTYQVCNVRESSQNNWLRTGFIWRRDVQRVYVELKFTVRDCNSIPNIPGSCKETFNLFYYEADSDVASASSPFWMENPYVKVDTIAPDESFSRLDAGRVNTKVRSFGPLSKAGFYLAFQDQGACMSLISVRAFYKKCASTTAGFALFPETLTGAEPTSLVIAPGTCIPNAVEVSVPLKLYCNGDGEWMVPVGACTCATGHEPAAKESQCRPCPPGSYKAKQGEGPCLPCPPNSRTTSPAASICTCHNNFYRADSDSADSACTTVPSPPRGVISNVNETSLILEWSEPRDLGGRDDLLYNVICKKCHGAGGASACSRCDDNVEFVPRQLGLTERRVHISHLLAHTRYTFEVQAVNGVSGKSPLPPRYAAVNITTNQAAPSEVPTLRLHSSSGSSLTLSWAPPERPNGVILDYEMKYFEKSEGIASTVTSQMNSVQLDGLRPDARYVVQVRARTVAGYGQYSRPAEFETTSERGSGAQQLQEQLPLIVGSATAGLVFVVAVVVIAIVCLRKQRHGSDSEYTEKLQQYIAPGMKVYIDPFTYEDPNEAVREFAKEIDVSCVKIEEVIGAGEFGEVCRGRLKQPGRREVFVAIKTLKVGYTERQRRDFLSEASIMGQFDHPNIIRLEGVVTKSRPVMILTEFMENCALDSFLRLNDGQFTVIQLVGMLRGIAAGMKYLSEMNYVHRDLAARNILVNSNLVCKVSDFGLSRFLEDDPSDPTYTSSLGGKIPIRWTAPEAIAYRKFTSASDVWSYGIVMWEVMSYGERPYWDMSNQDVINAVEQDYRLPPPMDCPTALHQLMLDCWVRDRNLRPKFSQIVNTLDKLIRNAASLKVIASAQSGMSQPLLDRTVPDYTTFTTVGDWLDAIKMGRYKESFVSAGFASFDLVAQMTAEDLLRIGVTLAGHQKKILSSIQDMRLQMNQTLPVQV
# [13] = biological target: T5, Ephrin type-B receptor 4 (Homo sapiens) (UniProt P54760); conditions: at 1 µM
# T5 sequence (whole entry): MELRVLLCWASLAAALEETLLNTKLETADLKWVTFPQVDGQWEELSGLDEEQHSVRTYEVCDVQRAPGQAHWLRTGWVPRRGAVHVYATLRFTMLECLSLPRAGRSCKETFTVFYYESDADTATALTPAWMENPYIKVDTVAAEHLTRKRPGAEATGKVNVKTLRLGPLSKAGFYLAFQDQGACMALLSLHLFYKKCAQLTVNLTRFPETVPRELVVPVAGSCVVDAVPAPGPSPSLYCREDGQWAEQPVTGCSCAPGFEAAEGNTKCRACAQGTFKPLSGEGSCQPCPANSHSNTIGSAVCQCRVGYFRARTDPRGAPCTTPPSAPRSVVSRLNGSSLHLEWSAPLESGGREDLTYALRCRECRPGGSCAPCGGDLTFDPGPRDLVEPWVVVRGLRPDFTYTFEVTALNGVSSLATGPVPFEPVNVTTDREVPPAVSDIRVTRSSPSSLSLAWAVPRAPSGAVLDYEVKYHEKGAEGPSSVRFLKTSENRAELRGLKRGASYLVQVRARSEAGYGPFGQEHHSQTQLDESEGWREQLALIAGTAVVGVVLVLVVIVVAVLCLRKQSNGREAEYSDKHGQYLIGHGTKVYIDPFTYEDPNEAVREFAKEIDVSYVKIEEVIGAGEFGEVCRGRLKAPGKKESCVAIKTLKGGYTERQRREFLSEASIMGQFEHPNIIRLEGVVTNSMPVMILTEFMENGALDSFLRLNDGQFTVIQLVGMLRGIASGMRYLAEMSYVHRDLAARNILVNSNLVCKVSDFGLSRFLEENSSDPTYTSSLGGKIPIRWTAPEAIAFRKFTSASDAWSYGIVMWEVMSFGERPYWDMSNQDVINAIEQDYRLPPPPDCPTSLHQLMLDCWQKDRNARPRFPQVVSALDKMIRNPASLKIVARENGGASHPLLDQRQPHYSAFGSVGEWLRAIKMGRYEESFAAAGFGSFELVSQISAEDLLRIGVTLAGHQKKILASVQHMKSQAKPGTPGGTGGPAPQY
# [14] = biological target: T5, Ephrin type-B receptor 4 (Homo sapiens); conditions: at 10 µM
# [15] = biological target: Receptor tyrosine-protein kinase erbB-4 (Homo sapiens) (UniProt Q15303); conditions: at 1 µM
# Receptor tyrosine-protein kinase erbB-4 (Homo sapiens), sequence (Q15303 whole entry): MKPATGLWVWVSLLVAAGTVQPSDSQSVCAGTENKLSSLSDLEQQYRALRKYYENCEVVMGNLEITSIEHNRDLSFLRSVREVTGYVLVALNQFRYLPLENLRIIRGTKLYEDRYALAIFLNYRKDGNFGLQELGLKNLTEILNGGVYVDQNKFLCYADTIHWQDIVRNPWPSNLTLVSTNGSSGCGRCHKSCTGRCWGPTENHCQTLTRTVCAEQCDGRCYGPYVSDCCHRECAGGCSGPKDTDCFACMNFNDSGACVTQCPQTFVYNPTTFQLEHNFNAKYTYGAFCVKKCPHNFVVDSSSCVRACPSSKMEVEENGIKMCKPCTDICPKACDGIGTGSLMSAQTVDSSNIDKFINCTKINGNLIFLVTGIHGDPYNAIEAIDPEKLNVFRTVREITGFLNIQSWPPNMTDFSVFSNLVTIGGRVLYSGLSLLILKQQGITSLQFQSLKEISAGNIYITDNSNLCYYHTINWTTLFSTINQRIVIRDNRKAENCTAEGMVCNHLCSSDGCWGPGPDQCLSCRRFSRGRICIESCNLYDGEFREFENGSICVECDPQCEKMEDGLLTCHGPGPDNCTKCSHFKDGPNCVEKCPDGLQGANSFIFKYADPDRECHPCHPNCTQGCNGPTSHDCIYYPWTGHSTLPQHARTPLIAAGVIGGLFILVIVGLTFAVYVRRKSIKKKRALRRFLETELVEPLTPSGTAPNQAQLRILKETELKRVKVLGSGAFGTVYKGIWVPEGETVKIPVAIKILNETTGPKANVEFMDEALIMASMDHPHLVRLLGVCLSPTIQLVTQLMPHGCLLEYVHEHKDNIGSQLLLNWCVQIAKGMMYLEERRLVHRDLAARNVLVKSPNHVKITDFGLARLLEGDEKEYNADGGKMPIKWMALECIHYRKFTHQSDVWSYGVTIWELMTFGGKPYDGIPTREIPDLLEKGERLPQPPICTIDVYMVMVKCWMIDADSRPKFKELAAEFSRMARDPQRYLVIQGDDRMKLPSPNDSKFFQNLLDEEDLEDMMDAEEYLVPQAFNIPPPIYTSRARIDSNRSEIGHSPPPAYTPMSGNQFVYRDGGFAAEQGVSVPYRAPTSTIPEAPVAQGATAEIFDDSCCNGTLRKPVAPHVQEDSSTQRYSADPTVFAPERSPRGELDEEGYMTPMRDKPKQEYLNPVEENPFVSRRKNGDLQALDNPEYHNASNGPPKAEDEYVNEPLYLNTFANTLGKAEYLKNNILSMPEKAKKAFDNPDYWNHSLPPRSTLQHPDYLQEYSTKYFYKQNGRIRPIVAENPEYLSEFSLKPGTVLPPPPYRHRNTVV
# [16] = biological target: Receptor tyrosine-protein kinase erbB-4 (Homo sapiens) (UniProt Q15303); conditions: at 10 µM
# [17] = biological target: Focal adhesion kinase 1 (Homo sapiens) (UniProt Q05397); conditions: at 1 µM
# [18] = biological target: T6, Ephrin type-B receptor 2 (Homo sapiens) (UniProt P29323); conditions: at 10 µM
# T6 sequence (whole entry): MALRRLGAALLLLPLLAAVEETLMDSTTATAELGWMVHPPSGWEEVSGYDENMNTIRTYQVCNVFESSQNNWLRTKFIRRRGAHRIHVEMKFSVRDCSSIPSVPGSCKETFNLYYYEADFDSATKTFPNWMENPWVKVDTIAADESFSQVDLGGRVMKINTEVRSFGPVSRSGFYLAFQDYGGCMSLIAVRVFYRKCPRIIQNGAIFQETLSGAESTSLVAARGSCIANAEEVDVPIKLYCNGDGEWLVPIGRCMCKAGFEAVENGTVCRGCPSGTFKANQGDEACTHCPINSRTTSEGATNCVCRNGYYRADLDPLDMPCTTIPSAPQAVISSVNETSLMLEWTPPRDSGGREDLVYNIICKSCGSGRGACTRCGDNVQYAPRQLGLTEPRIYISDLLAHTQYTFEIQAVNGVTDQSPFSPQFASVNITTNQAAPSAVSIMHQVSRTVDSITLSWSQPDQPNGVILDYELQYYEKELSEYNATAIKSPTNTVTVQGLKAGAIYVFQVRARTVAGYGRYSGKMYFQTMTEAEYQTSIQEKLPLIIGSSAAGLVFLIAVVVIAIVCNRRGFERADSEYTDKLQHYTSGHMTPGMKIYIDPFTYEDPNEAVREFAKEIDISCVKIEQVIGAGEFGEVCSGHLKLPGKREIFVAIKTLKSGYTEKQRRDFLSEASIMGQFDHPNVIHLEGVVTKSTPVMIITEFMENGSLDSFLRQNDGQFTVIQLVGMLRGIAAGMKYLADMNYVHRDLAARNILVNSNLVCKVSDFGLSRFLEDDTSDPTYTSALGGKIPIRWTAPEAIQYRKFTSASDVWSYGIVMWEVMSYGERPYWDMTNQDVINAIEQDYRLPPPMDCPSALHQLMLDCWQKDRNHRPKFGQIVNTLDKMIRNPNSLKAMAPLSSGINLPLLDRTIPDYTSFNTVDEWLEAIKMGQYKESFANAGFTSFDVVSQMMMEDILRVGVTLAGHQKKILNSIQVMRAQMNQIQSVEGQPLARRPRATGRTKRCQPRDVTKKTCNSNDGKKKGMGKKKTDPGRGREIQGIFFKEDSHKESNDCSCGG
SMILES,residual activity [1] [%],residual activity [2] [%],residual activity [3] [%],residual activity [4] [%],residual activity [5] [%],residual activity [6] [%],residual activity [7] [%],residual activity [8] [%],residual activity [9] [%],residual activity [10] [%],residual activity [11] [%],residual activity [12] [%],residual activity [13] [%],residual activity [14] [%],residual activity [15] [%],residual activity [16] [%],residual activity [17] [%],residual activity [18] [%]
COc1cc2ncnc(Nc3cccc(Cl)c3)c2cc1OC,42,103,57,77,27,73,22,85,35,84,24,121,45,5,35,4,146,
Fc1ccc(-c2nc3n(c2-c2ccncc2)CCS3)cc1,90,,,,89,99,84,97,70,,,,,,,,,91
